Screening data: PubChem BioAssay, several laboratories
Compounds with a hit are over-represented: about 1.4% of the library has one in this group of screens.
VLA-4 inh – inhibition in a human VLA-4 binding assay | P13612 | VLA-4 expressing cells, ligand binding flow cytometry | inhibition, % (about 7 µM as worked out from the volumes in the protocol) | hit rate 0.2% among 330,000 | AID 2557; in the data active = inhibition above about 50%
A3A deaminase – blocks human APOBEC3A ssDNA deamination. P31941. recombinant A3A, FAM/TAMRA ssDNA deamination fluorescence. inhibition, % at 20 µM. hit rate 0.41% among 330,000. AID 493011;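 active = at least 40% inhibition at 20 µM here, with at most 30% in a related deaminase screen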;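 also: plate controls were A3A with DMSO for no effect and wells lacking A3A enzyme for full effect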
Target sequence (P31941 whole entry, looked up): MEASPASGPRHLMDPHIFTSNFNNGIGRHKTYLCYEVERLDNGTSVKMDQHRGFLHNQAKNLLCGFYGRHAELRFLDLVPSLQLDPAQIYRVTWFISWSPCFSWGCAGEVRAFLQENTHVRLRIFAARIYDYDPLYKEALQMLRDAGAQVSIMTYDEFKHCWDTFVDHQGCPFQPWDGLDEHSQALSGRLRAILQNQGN
A3G deaminase – inhibitors of human APOBEC3G DNA deaminase. inhibition, % at 20 µM. Q9HC16. hit rate 0.28% among 330,000. recombinant A3G, ssDNA deamination FAM/TAMRA fluorescence;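 active = inhibition of at least 40% at 20 µM, with no more than 30% in the related APOBEC3A deaminase screen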;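 also: plate controls were DMSO wells with A3G for no effect and wells lacking A3G enzyme for full effect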
Target sequence (Q9HC16 whole entry, looked up): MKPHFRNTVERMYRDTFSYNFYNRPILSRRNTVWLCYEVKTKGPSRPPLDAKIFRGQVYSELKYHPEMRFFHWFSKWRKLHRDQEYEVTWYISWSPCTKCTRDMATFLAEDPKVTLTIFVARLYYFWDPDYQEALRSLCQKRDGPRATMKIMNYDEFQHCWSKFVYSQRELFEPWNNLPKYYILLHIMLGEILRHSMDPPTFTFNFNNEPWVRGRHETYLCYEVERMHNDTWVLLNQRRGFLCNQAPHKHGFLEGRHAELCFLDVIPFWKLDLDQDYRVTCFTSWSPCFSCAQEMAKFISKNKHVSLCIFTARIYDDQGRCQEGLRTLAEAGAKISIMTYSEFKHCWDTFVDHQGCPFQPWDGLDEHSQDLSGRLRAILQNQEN
GRK2 inh – inhibitors of human GRK2 displacing RNA aptamer. P25098. bead flow cytometry, FAM-aptamer displacement from GRK2. inhibition of aptamer binding, % at 10 µM. hit rate 0.59% among 330,000. AID 488847;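 active = inhibition of aptamer binding above 40%, roughly 3 SD of noise, on plates passing a quality check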;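 also: median bead fluorescence of bound FAM aptamer so fluorescent compounds give negative values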
VLA-4 allo CP – human VLA-4 allosteric modulation in cherry picked compounds. AID 2813. hit rate 2% among 1,300. U937 cells, HUTS-21 LIBS mAb binding, flow cytometry; LDV ligand present at threefold Kd. shares compounds with VLA-4 inh. inhibition, % at 6.7 µM; in the data active = inhibition above about 40%;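 also: 0% = ligand without compound and 100% = no ligand background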
Starred values were filed as active, the others as inactive; nt = no result given.

SMILES	VLA-4 inh	A3A deaminase	A3G deaminase	GRK2 inh	VLA-4 allo CP
COCCN1CC(=O)N2C(c3cccc(C)c3)c3[nH]c4ccccc4c3C[C@H]2C1=O (stereo partly drawn)	41.3	-4.3	-7.4	2.0	-2.8
O=C(Nc1ccc(Oc2ncnc3cc(Cl)ccc23)nc1)Nc1cccc(C(F)(F)F)c1	4.7	-2.0	-4.9	0.0	nt
CCn1nnnc1SCC(=O)Nc1sc(C)c(C)c1C#N	94.2*	1.4	-1.5	1.0	-0.8
COc1cc(/C=C/C(=O)OCC(=O)Nc2c(C)n(C)n(-c3ccccc3)c2=O)ccc1OCC#N	60.5*	-1.3	-4.3	3.0	-0.1
CC(C)(C)c1ccc(OCCC(=O)OCC(=O)NC2CCCCC2)cc1	1.4	0.3	-10.7	1.0	nt
CCCOc1ccc(N2C(=O)CC(N3CCC(C(=O)OCC)CC3)C2=O)cc1 (stereo not drawn)	4.1	-2.2	-4.5	1.0	-6.7
Cc1ccc(C(=O)N/N=C\C=C\c2ccc(Br)cc2)cn1	10.2	4.2	-9.3	36.0	nt
O=C(NCc1ccc2c(c1)OCO2)c1ccc(COc2cc(Cl)ccc2Cl)o1	44.4	2.1	1.4	0.0	nt
CN(Cc1ccccc1)C(=O)c1[nH]cnc1C(=O)Nc1ccc(Cl)cc1	20.2	-4.4	-11.8	1.0	nt
O=C(/C=C/c1ccccc1)C1=C(O)C(=O)N(CCO)C1c1ccccc1[N+](=O)[O-] (stereo not drawn)	51.3*	-1.4	-6.3	2.0	6.5
CCn1c(CCc2nc3ccccc3[nH]2)n[nH]c1=S	4.6	-2.2	18.5	2.0	nt
O=C(N/N=C/c1ccc(Cl)cc1)c1cc(-c2cccnc2)nc2ccccc12	49.9*	-3.8	-5.6	0.0	18.3
COc1cc(N)c(Cl)cc1C(=O)OCC(=O)NCC1CCCCC1	10.9	1.0	0.0	0.0	4.7
Cc1ccc(C(=O)N/C(=C/c2ccc(Cl)cc2)C(=O)Nc2cccc(C(=O)O)c2)cc1	-6.9	2.8	-1.6	0.0	nt
Cn1c(NC(=S)Nc2ccccc2)nc2ccccc21	44.2	2.3	-4.6	2.0	-15.1
COc1cc(Cl)cc(/C=C/c2ccc3ccccc3n2)c1OC(C)=O	41.2	-4.6	-5.1	1.0	-19.2
O=C(COC(=O)c1ccccc1Br)Nc1ccccc1F	36.2	-5.4	-2.3	4.0	8.1
CCOC(=O)C1(Cc2ccccc2Cl)CCN(C(=O)CCn2ccnc2C)CC1	52.9*	-5.2	9.9	0.0	-6.2
COc1cccc(CNC(=O)CCC2CCCN(C(=O)c3ccoc3)C2)c1 (stereo not drawn)	2.7	2.6	-2.8	1.0	nt
COC(=O)Cc1ccc(NC(=O)c2ccc(NC(=O)c3ccco3)cc2)cc1	-3.4	0.4	-3.6	1.0	nt
COc1cc(/C=C/C(=O)O)cc(OC)c1O	59.9*	-0.4	-1.8	8.0	-8.6
Cc1cc(/C=C2/NC(=O)N(c3ccccc3)C2=O)c(C)n1-c1cccnc1	43.1	-3.5	-5.1	13.0	-11.0
COc1ccc(N2C(=O)CC(N3CCCCC3)C2=O)cc1 (stereo not drawn)	0.0	-4.2	-17.4	3.0	-3.0
COC(=O)Cc1ccc(NC(=O)c2ccc(C)c(C)c2)cc1	60.1*	-1.4	-5.3	2.0	10.9
Cc1cc2nc(CCN(Cc3cccnc3)C(=S)Nc3ccccc3)[nH]c2cc1C	-12.2	1.3	-6.3	1.0	nt
SMILES	VLA-4 inh	A3A deaminase	A3G deaminase	GRK2 inh	VLA-4 allo CP
Cc1cc(Cl)ccc1Oc1ncc(-c2ccc(Cl)cc2)cn1	26.7	-2.5	-6.2	4.0	nt
O=C(Oc1ccc(F)cc1C(=O)/C=C/c1cccs1)c1cccc([N+](=O)[O-])c1	49.7*	-3.3	-7.7	5.0	40.6*
COc1cc(/C=N/NC(=O)c2ccncc2)c([N+](=O)[O-])cc1OC	56.9*	-5.5	-8.9	2.0	-5.3
O=C(CCCCCN1C(=O)[C@@H]2Cc3ccccc3CN2C1=O)Nc1ccccc1Cl	4.1	-0.8	-2.1	2.0	nt
CC(C)(C)c1ccc(NC(=O)CCNC(=O)c2ccco2)cc1	49.8*	1.1	-1.7	3.0	5.4
COc1ccc([C@H]2C(C(=O)O)=C[C@@H](C(C)(C)C)N2S(=O)(=O)c2ccccc2)cc1	-14.4	-0.4	-2.4	3.0	-0.8
CCOC(=O)c1c(NC(=O)COC(=O)CNC(=O)c2ccc(Cl)cc2Cl)sc(C(=O)N(C)C)c1C	51.6*	0.2	12.6	1.0	0.7
O=C(CSCSCC(=O)Nc1ccc2c(c1)OCO2)Nc1ccc2c(c1)OCO2	12.6	-0.2	8.7	1.0	nt
COc1ccc(Nc2nnc(-c3ccncc3)s2)cc1Cl	0.1	16.9	14.2	0.0	nt
COc1ccc(C(=O)c2c3ccccc3[n+]([O-])n2CCC(N)=O)cc1	55.4*	-2.0	-5.0	3.0	7.3
Cc1ccc(-c2cc(O)cc3sc(=O)oc23)cc1C	-2.7	-1.8	-6.8	0.0	nt
COC(=O)CSc1nnc(SCc2ccccc2)s1	4.5	6.9	-5.3	2.0	nt
O=C(Cn1nnc2ccccc21)N/N=C\c1cccs1	16.3	-2.9	-8.2	2.0	nt
O=C(NCCC1=CCCCC1)C1CCN(S(=O)(=O)N2CCCC2)CC1	5.2	-4.6	-3.6	0.0	nt
CCOC(=O)c1c(NC(=O)C2CCCO2)sc(C)c1C (stereo not drawn)	-1.8	0.0	-3.5	0.0	nt
Cc1c(NC(=O)Nc2ccc(Cl)c(Cl)c2)c(=O)n(-c2ccccc2)n1C	64.9*	0.8	1.7	0.0	8.2
CCOC(=O)c1cc2c(=O)n3ccccc3nc2n(C(C)C)c1=NC(=O)c1c(-c2ccccc2Cl)noc1C	0.2	-8.5	-10.5	1.0	nt
COC(=O)N1c2ccccc2C=Cc2ccccc21	26.6	-8.1	-7.1	0.0	nt
Cc1ccc2c(C)c(C(=O)Nc3c(C)n(C)n(-c4ccccc4)c3=O)oc2c1	9.5	-4.1	-7.5	2.0	-9.5
COCCNC(=O)c1noc2c1CCc1cc(OC)ccc1-2	-13.2	-2.1	-4.1	0.0	nt
COc1ccc(NC(=O)c2cc(C)n(Cc3cccs3)c2C)cc1	1.5	-3.1	-3.2	2.0	nt
COc1ccc(Oc2c(C(F)(F)F)oc3cc(OCC(=O)O)ccc3c2=O)cc1	27.9	1.5	1.8	0.0	nt
CC(=O)Nc1ccc(N2C(=O)CC(N3CC(C)OC(C)C3)C2=O)cc1 (stereo not drawn)	5.3	-5.3	-6.9	0.0	9.0
Oc1ccc(NC(=S)Nc2ccccc2)cc1	12.1	0.6	-1.8	0.0	14.4
CCOC(=O)c1c(NC(=O)CSc2nnc(-c3ccccc3)o2)sc(C(C)=O)c1C	3.4	3.5	-2.5	2.0	nt
Cc1ccc(S(=O)(=O)C(NC(=O)c2ccccc2)=C(Cl)Cl)cc1	53.6*	0.0	-0.1	0.0	-1.1
O=C(COC(=O)c1ccccc1Br)NCC1CCCCC1	1.1	1.2	0.2	3.0	-21.6
C/C(=N\NC(=O)CCc1ccccc1)c1ccc(Br)cc1	29.2	-4.1	-7.4	2.0	nt
